Measured values from PubChem BioAssay AID1159580 (chemical genetic matrix, 2015).
“And” between values parts separate entries of the source, which are not always exact repeats. Equal values may be shown once. Screen size: about 5,500 compounds; about 2,000 (36%) were called active. About 18% were inconclusive and are not listed. No stated cut-off is given here; in the data, active means normalized growth mostly below about 0.91 (no sharp cut-off); inconclusive means no clear call, values can overlap the other calls; inactive means mostly above about 0.92. Some of the results follow.

Assay: chemical genetic growth profiling, strain panel (AID 1159580);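 further: tested at 20 µM; growth read once vehicle control cultures reached saturation at 30 °C; 1 = growth at the plate median or of vehicle wells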
Conditions: growth OD
[1] = S. cerevisiae deletion strains, locus YAL013W, strain DEP1, stronger effect = lower value
[2] = S. cerevisiae deletion strains, locus YDR150W, strain NUM1, stronger effect = lower value
[3] = S. cerevisiae deletion strains, locus YMR307W, strain GAS1, stronger effect = lower value
[4] = S. cerevisiae deletion strains, locus YNL128W, strain TEP1, stronger effect = lower value
[5] = S. cerevisiae deletion strains, locus YNL153C, strain GIM3, stronger effect = lower value
[6] = S. cerevisiae deletion strains, locus YPL055C, strain LGE1, stronger effect = lower value

Measured: normalized growth

CCN1C(=O)C=CC1=O
inactive: [1] 1.04 | S. cerevisiae deletion strains, locus YAL040C, strain CLN3, stronger effect = lower value 1 | S. cerevisiae deletion strains, locus YCL061C, strain MRC1 (second series), stronger effect = lower value 1.01 | [2] 1.01 | S. cerevisiae deletion strains, locus YDR363W, strain ESC2, stronger effect = lower value 0.992 | S. cerevisiae deletion strains, locus YER002W, strain NOP16, stronger effect = lower value 1 | [3] 1.02 | [4] 1.03 | [5] 1.02 | S. cerevisiae deletion strains, locus YNL175C, strain NOP13, stronger effect = lower value 1.01 | S. cerevisiae deletion strains, locus YNL197C, strain WHI3, stronger effect = lower value 1.01 | S. cerevisiae deletion strains, locus YNL224C, strain SQS1, stronger effect = lower value 1 | S. cerevisiae deletion strains, locus YOR083W, strain WHI5 (second series), stronger effect = lower value 1.07 | [6] 1.09

C[C@@]12C(=O)OC(=O)[C@]1(C)C1CCC2O1
inactive: [1] 0.966 | S. cerevisiae deletion strains, locus YDL035C, strain GPR1, stronger effect = lower value 0.919 | S. cerevisiae deletion strains, locus YDL101C, strain DUN1, stronger effect = lower value 0.971 | S. cerevisiae deletion strains, locus YDL134C, strain PPH21, stronger effect = lower value 0.939 | [2] 0.926 | S. cerevisiae deletion strains, locus YER110C, stronger effect = lower value 0.902 | S. cerevisiae deletion strains, locus YGL248W, strain PDE1, stronger effect = lower value 0.932 | S. cerevisiae deletion strains, locus YGR078C, strain PAC10, stronger effect = lower value 0.869 | S. cerevisiae deletion strains, locus YGR229C, strain SMI1, stronger effect = lower value 1.02 | S. cerevisiae deletion strains, locus YGR252W, strain gcn5, stronger effect = lower value 0.848 | S. cerevisiae deletion strains, locus YIL066C, strain RNR3, stronger effect = lower value 0.924 | S. cerevisiae deletion strains, locus YIL073C, strain SPO22, stronger effect = lower value 0.968 | S. cerevisiae deletion strains, locus YJL134W, strain LCB3, stronger effect = lower value 0.929 | S. cerevisiae deletion strains, locus YJL187C, strain SWE1 (second series), stronger effect = lower value 0.895 | S. cerevisiae deletion strains, locus YJR043C, strain POL32, stronger effect = lower value 0.862 | S. cerevisiae deletion strains, locus YJR075W, strain HOC1, stronger effect = lower value 0.964 | S. cerevisiae deletion strains, locus YKL190W, strain CNB1, stronger effect = lower value 0.94 | S. cerevisiae deletion strains, locus YLR039C, strain RIC1, stronger effect = lower value 0.918 | S. cerevisiae deletion strains, locus YLR058C, strain SHM2, stronger effect = lower value 0.931 | S. cerevisiae deletion strains, locus YLR262C, strain YPT6, stronger effect = lower value 1 | S. cerevisiae deletion strains, locus YLR330W, strain CHS5, stronger effect = lower value 0.923 | S. cerevisiae deletion strains, locus YLR342W, strain FKS1 (second series), stronger effect = lower value 1.11 | S. cerevisiae deletion strains, locus YLR418C, strain cdc73, stronger effect = lower value 0.949 | [3] 1.13 | [4] 0.944 | S. cerevisiae deletion strains, locus YNL233W, strain BNI4, stronger effect = lower value 0.923 | S. cerevisiae deletion strains, locus YNL307C, strain MCK1, stronger effect = lower value 0.922 | S. cerevisiae deletion strains, locus YOL006C, strain TOP1, stronger effect = lower value 0.835 | S. cerevisiae deletion strains, locus YOL012C, strain htz1 0.4 | S. cerevisiae deletion strains, locus YOR061W, strain CKA2, stronger effect = lower value 0.905 | S. cerevisiae deletion strains, locus YOR184W, strain ser1, stronger effect = lower value 0.939 | S. cerevisiae deletion strains, locus YPL241C, strain CIN2, stronger effect = lower value 0.932 | S. cerevisiae strains, strain wild type, stronger effect = lower value 0.94
active: S. cerevisiae deletion strains, locus YBR021W, strain FUR4, stronger effect = lower value 0.808 | S. cerevisiae deletion strains, locus YBR229C, strain ROT2, stronger effect = lower value 0.913 | S. cerevisiae deletion strains, locus YCL029C, strain bik1, stronger effect = lower value 0.685 | S. cerevisiae deletion strains, locus YDL074C, strain BRE1, stronger effect = lower value 0.662 | S. cerevisiae deletion strains, locus YDL185W, strain tfp1, stronger effect = lower value 0.106 | S. cerevisiae deletion strains, locus YDL192W, strain arf1, stronger effect = lower value 0.87 | S. cerevisiae deletion strains, locus YDR101C, strain arx1, stronger effect = lower value 0.715 | S. cerevisiae deletion strains, locus YDR162C, strain NBP2, stronger effect = lower value 0.824 | S. cerevisiae deletion strains, locus YDR318W, strain mcm21, stronger effect = lower value 0.681 | S. cerevisiae deletion strains, locus YDR388W, stronger effect = lower value 0.85 | S. cerevisiae deletion strains, locus YDR502C, strain sam2, stronger effect = lower value 0.826 | S. cerevisiae deletion strains, locus YEL061C, strain CIN8, stronger effect = lower value 0.91 | S. cerevisiae deletion strains, locus YER155C, strain BEM2, stronger effect = lower value 0.887 | S. cerevisiae deletion strains, locus YER167W, strain BCK2, stronger effect = lower value 0.895 | S. cerevisiae deletion strains, locus YGL078C, strain dbp3, stronger effect = lower value 0.15 | S. cerevisiae deletion strains, locus YGL086W, strain mad1, stronger effect = lower value 0.911 | S. cerevisiae deletion strains, locus YGR135W, strain pre9, stronger effect = lower value 0.785 | S. cerevisiae deletion strains, locus YHR030C, strain SLT2, stronger effect = lower value 0.0503 and 0.0957 | S. cerevisiae deletion strains, locus YHR079C, strain IRE1 (second series), stronger effect = lower value 0.782 | S. cerevisiae deletion strains, locus YHR079C, strain IRE1, stronger effect = lower value 0.173 | S. cerevisiae deletion strains, locus YHR094C, strain hxt1, stronger effect = lower value 0.861 | S. cerevisiae deletion strains, locus YHR129C, strain ARP1, stronger effect = lower value 0.877 | S. cerevisiae deletion strains, locus YHR200W, strain rpn10, stronger effect = lower value 0.82 | S. cerevisiae deletion strains, locus YIL125W, strain kgd1, stronger effect = lower value 0.23 | S. cerevisiae deletion strains, locus YIR030C, strain dcg1, stronger effect = lower value 0.869 | S. cerevisiae deletion strains, locus YJL095W, strain BCK1, stronger effect = lower value 0.0568 and 0.105 | S. cerevisiae deletion strains, locus YJL168C, strain set2, stronger effect = lower value 0.798 | S. cerevisiae deletion strains, locus YJR066W, strain TOR1, stronger effect = lower value 0.049 | S. cerevisiae deletion strains, locus YKL009W, strain mrt4, stronger effect = lower value 0.169 | S. cerevisiae deletion strains, locus YKL068W, stronger effect = lower value 0.288 | S. cerevisiae deletion strains, locus YKL085W, strain MDH1 (second series), stronger effect = lower value 0.17 | S. cerevisiae deletion strains, locus YKL085W, strain MDH1, stronger effect = lower value 0.17 | S. cerevisiae deletion strains, locus YKR001C, strain vps1, stronger effect = lower value 0.658 | S. cerevisiae deletion strains, locus YLR102C, strain apc9, stronger effect = lower value 0.833 | S. cerevisiae deletion strains, locus YLR113W, strain HOG1, stronger effect = lower value 0.182 | S. cerevisiae deletion strains, locus YLR268W, strain sec22, stronger effect = lower value 0.78 | S. cerevisiae deletion strains, locus YLR371W, strain rom2, stronger effect = lower value 0.879 | S. cerevisiae deletion strains, locus YML016C, strain PPZ1, stronger effect = lower value 0.91 | S. cerevisiae deletion strains, locus YML032C, strain rad52, stronger effect = lower value 0.69 | S. cerevisiae deletion strains, locus YML124C, strain tub3, stronger effect = lower value 0.853 | S. cerevisiae deletion strains, locus YMR078C, strain ctf18, stronger effect = lower value 0.753 | S. cerevisiae deletion strains, locus YMR223W, strain ubp8, stronger effect = lower value 0.8 | S. cerevisiae deletion strains, locus YMR263W, strain SAP30, stronger effect = lower value 0.877 | S. cerevisiae deletion strains, locus YNL067W, strain RPL9B, stronger effect = lower value 0.841 | [5] 0.671 | S. cerevisiae deletion strains, locus YNL183C, strain NPR1, stronger effect = lower value 0.0569 | S. cerevisiae deletion strains, locus YNL250W, strain rad50, stronger effect = lower value 0.144 | S. cerevisiae deletion strains, locus YNL271C, strain bni1, stronger effect = lower value 0.521 | S. cerevisiae deletion strains, locus YNL298W, strain CLA4, stronger effect = lower value 0.162 | S. cerevisiae deletion strains, locus YNL322C, strain KRE1, stronger effect = lower value 0.923 | S. cerevisiae deletion strains, locus YNR052C, strain pop2, stronger effect = lower value 0.791 | S. cerevisiae deletion strains, locus YOL147C, strain pex11, stronger effect = lower value 0.825 | S. cerevisiae deletion strains, locus YOR069W, strain VPS5, stronger effect = lower value 0.917 | S. cerevisiae deletion strains, locus YOR136W, strain idh2, stronger effect = lower value 0.906 | S. cerevisiae deletion strains, locus YOR144C, strain elg1, stronger effect = lower value 0.703 | S. cerevisiae deletion strains, locus YOR231W, strain MKK1, stronger effect = lower value 0.147 | S. cerevisiae deletion strains, locus YOR316C, strain cot1, stronger effect = lower value 0.854 | [6] 0.601 | S. cerevisiae deletion strains, locus YPL256C, strain CLN2, stronger effect = lower value 0.167 | S. cerevisiae deletion strains, locus YPR119W, strain clb2, stronger effect = lower value 0.861 | S. cerevisiae deletion strains, locus YPR141C, strain kar3, stronger effect = lower value 0.113 | S. cerevisiae deletion strains, locus YPR163C, strain tif3, stronger effect = lower value 0.585 | S. cerevisiae deletion strains, locus YPR167C, strain met16, stronger effect = lower value 0.786 | S. cerevisiae deletion strains, strain wtn01, stronger effect = lower value 0.834
